# Shiga toxin inh: blocks Shiga toxin action in Vero cells; inhibition, % at 38.7 µM; Vero cells, Shiga toxin protein synthesis inhibition reporter; 290,000 compounds, 9.2% hits; AID 2315; in the data active = inhibition mostly above about 28%, no sharp cut-off; inactive = mostly below about 43%
# Tb PYK inh: inhibitors of Trypanosoma brucei pyruvate kinase. 410,000 compounds, 0.12% hits. AID 624173. Potency, µM (doses to about 76.8 µM), actives largely listed as inhibitors. Q57TT1. TbPYK enzyme, Kinase-Glo Plus ATP luminescence, 45 min; note: nearly all actives have a fitted effect of over 50% in size
#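 Screened from lowest to highest concentration, compounds were pinned into TbPYK/substrate mixtures, and ADP (130 uM final) was added. Plates sat at room temperature for 45 min prior to Kinase-Glo Plus detection by luminescence.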
# Sm TGR block: S. mansoni TGR enzyme inhibition | purified TGR, DTNB reduction, TNB absorbance 405 nm | 360,000 compounds, 3% hits | Q962Y6 | Potency, µM (titrated, usually from 114 µM), most hits filed as inhibitors; note: nearly all actives have a fitted effect of over 60% in size
#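 First, TGR (20 nM dispensed) and NADPH were mixed with compound. Second, a 15 min room-temperature incubation followed. Third, further NADPH and then DTNB were added to start the reaction. Finally, TNB absorbance was monitored kinetically.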
# CHX counter: counter-screen for Shiga toxin inhibitors: cycloheximide protein synthesis inhibition | cell reporter, cycloheximide protein synthesis inhibition counterscreen | max response, % | 300,000 compounds, 12% hits; in the data active = max response mostly above about 13%, no sharp cut-off; inactive = mostly below about 14%; note: read at 38.3 µM for the half of the compounds with a filed dose
# LmPK inh: blocks Leishmania mexicana pyruvate kinase activity. AID 1721. 290,000 compounds, 0.37% hits. Potency, µM (highest dose often 57.5 µM), hits mostly inhibitors. purified LmPK, Kinase-Glo ATP luminescence, 1 h
# Target sequence (Q27686 whole entry, looked up): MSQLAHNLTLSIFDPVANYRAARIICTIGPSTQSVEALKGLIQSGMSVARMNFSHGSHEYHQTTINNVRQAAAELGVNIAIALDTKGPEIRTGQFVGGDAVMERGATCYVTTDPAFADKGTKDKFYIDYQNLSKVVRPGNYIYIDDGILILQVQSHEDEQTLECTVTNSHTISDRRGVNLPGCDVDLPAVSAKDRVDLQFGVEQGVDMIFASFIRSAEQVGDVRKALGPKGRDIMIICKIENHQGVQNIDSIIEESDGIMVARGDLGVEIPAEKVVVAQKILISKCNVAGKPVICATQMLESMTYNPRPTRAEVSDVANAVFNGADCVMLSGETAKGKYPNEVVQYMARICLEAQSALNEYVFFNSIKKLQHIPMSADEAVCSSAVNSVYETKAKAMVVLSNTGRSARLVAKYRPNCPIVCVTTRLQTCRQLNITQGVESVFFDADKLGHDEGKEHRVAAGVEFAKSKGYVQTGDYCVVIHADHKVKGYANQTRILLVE
#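 Kinase-Glo luminescence read after 1 h RT reaction of 0.1 nM LmPK with 0.5 mM PEP and 0.1 mM ADP. Activity scaled between uninhibited and enzyme-free controls.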
# FBPA Giardia inh: blocks Giardia fructose-bisphosphate aldolase activity | A8B2U2 | purified Giardia FBPA | Potency, µM (series often up to 59.6 µM), most hits filed as inhibitors | 290,000 compounds, 0.71% hits; note: nearly all actives have a fitted effect of over 55% in size
#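 Giardia FBPA (40 nM reagent) was preincubated 10 min at RT with compound (up to 57.5 uM final), then substrate plus GAPDH/TPI/NAD/arsenate coupling system with diaphorase/resazurin was added; resorufin fluorescence (525/598 nm) was read after 20 min.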
# A number is an active result; . = inactive; ? = inconclusive; / = no result shown. The sample as a whole holds a higher share of hits than the screen did. Unless noted, calls come from the whole dose curve; as a rule, active = well fitted curve in the direction sought with a large enough effect; inconclusive = small, poorly fitted or top-dose-only effect, or another doubt; inactive = no such curve, though single readings can be large; an effect the other way counts as inactive or inconclusive.
SMILES,Shiga toxin inh,Tb PYK inh,Sm TGR block,CHX counter,LmPK inh,FBPA Giardia inh
CC(=O)c1ccc(NC(=O)c2sc3nc(C)c(C)c(C)c3c2N)cc1,115,.,.,54,.,.
CCC(C)c1ccc2oc(-c3ccc(NC(=O)c4ncn[nH]4)cc3)nc2c1 (configuration not stated),41,.,.,.,.,.
O=C(/C=C/c1cccs1)c1ccc(N2CCOCC2)cc1,.,.,.,.,.,.
CCCCOc1ccc(-c2cc(C(=O)NNC(=S)NCC)c3ccccc3n2)cc1,.,.,.,.,.,.
CCCCc1nnc(NC(=O)C2CCCO2)s1 (configuration not stated),53.3,.,.,14.7,.,.
O=C(CSc1nnc(-c2ccccn2)o1)Nc1ccccc1F,74,.,.,25,.,/
O=C(CC(Nc1ccccc1Cl)C(=O)O)c1ccccc1 (configuration not stated),90.7,.,/,68.2,.,.
CSc1ccc(S(=O)(=O)N2CCC(C(=O)Nc3ccccc3C(F)(F)F)CC2)cc1,.,.,.,.,.,.
Cc1ccc(C2CCN(C(=S)Nc3cccc(C)c3)C2)cc1 (configuration not stated),34,.,.,20,.,.
CCCCN(C(C)=O)c1c(CC)nc2ccc(C(=O)NCc3cccs3)cn12,/,.,/,/,/,/
CN(Cc1ccncn1)C(=O)CC1C(=O)NCCN1Cc1cccc(Oc2ccccc2)c1 (configuration not stated),.,.,45µM,.,.,.
Cc1ccc(NC(=O)c2cc(C)n(-c3cccc(C)c3)c2C)cc1,72,.,.,76,.,?
Cc1cc(C(=O)COC(=O)c2cccnc2Cl)c(C)n1CC1CCCO1 (configuration not stated),.,.,.,.,25µM,.
Cc1cc(C)nc(SCc2ccc(C(=O)N/N=C/c3ccc(C(=O)O)cc3)cc2)n1,.,.,.,.,.,.
O=C(Nc1ccc2ccccc2c1)C(=O)C1C(=O)Nc2ccccc21 (configuration not stated),66.3,/,.,31.6,.,.
Cc1nnc(NC(=O)c2cccc(NC(=O)C(C)C)c2)s1,.,.,.,.,.,.
Cc1ccc2nc(SCC(=O)N3CCOCC3)[nH]c2c1,55.9,.,.,38.3,.,.
O=C(CSc1ccc(-c2ccccn2)nn1)c1ccc([N+](=O)[O-])cc1,.,.,.,.,.,?
O=c1ccc2c(OCCCCc3ccccc3)c3ccoc3cc2o1,/,/,/,/,/,.
CC(NC(=O)c1cc(-c2ccncc2)nc2ccc(Cl)cc12)C1CCCO1 (configuration not stated),38.0,.,.,13.2,.,/
COc1ccc(/C=C/C(=O)CCC(=O)O)cc1,56,.,.,32,.,.
CC(C)NC(=O)c1cc(-c2ccc(Br)cc2)on1,121.8,?,.,48.8,.,.
O=C(Cn1cc([N+](=O)[O-])ccc1=O)NCc1ccc(Cl)cc1Cl,24,.,.,33,.,/
O=C(CNC(=O)c1ccc(Br)cc1)Nc1ccc2c(c1)CCC2,/,.,/,/,/,/
CN(C(=O)c1ccc2ccccc2c1)c1ccccn1,.,.,.,30,.,.
SMILES,Shiga toxin inh,Tb PYK inh,Sm TGR block,CHX counter,LmPK inh,FBPA Giardia inh
Cc1nnc(NC(=O)CCC(=O)N2CCN(S(=O)(=O)c3cc([N+](=O)[O-])ccc3C)CC2)s1,/,.,/,/,/,/
O=C(NCc1ccc2c(c1)OCO2)c1ccc2c(c1)OCO2,45.7,.,.,26.3,.,.
O=C(/C=C/Nc1ccc([N+](=O)[O-])cc1)c1ccc(Br)cc1,.,.,.,.,.,.
COc1ccc(OC)c(NC(=O)CSc2nc3n[nH]c(C)c3c(=N)n2-c2cccc(Cl)c2C)c1,.,.,.,24.7,.,.
COc1cccc(C(=O)Nc2nnc(-c3cccs3)s2)c1,89,.,.,24,.,.
N#CCNC1CC(=O)N(c2ccc(F)cc2)C1=O (configuration not stated),.,.,7.1µM,.,.,.
C#CCOC(=O)CCCN1C(=O)c2cccc3cccc(c23)C1=O,/,.,/,/,/,/
O=c1c2cc(N3CCOCC3)ccc2[nH]c(=S)n1CC1CCCO1 (configuration not stated),54,.,?,.,.,?
CCN(C(=O)Cn1cnc2onc(-c3ccc(F)cc3)c2c1=O)c1ccc(OC)cc1,/,.,.,/,/,/
COc1ccc(Nc2nc(N)c([N+](=O)[O-])c(N3CCCC3)n2)cc1,.,.,.,17,.,.
CC(C)C[C@@H](CSc1ccccc1)N1CCN(C)CCC1=O,.,.,.,18,.,.
N#C/C(=N\Nc1ccc([N+](=O)[O-])cc1)C(=N)N1CCOCC1,68.8,.,.,45.8,.,.
O=C(/C=C/c1ccccc1)N1CCN(Cc2cc(=O)n3nc(-c4ccccc4Cl)sc3n2)CC1,/,.,.,/,/,/
O=C(Nc1ccccc1)Nc1ccc2c(c1)CCC2,156,.,.,81,.,.
CC(=O)NCCc1nc2cc(NC(=O)c3ccc([N+](=O)[O-])cc3)ccc2n1C,.,.,.,.,.,.
COc1ccc2nc(SCC(=O)NC(C)C)[nH]c2c1,.,.,/,.,.,.
CCOC(=O)CSc1nnc(NCC(=O)OC)c(=O)[nH]1,.,.,16µM,.,.,.
Cc1ccc(C(=O)NCC(=O)OCc2cc(=O)n3nc(C4CCCCC4)sc3n2)cc1,/,.,.,/,/,/
OCC[C@H]1C[C@@H](O)[C@H](O)[C@]2(Cc3ccccc3CO2)O1,/,.,.,/,/,/
COc1ccccc1C1=NOC(C)(c2sc(-c3ccc(Cl)cc3)nc2C)C1 (configuration not stated),31.1,.,.,20.4,.,.
COc1ccc(NC(=O)CCSc2nc(C)cs2)cc1,130.9,.,.,31.7,.,.
Cc1ccc(/C=N/NC(=O)CNC(=O)c2cccs2)cc1,.,.,.,15,.,/
O=C(CCN1CCOCC1)c1ccc(Br)cc1,.,.,.,.,.,.
CC(=O)NC(c1ccc(F)c(F)c1)c1nc(-c2ccc(F)c(Cl)c2)cs1 (configuration not stated),/,.,/,/,/,/
Cc1ccc(N=Nc2c(O)[nH]c3ccc(F)cc23)cc1,67,.,.,50,.,.
SMILES,Shiga toxin inh,Tb PYK inh,Sm TGR block,CHX counter,LmPK inh,FBPA Giardia inh
COc1ccc(/C=C/C(=O)Oc2cccc(/C=N/NC(=O)c3cccc(F)c3)c2)cc1,128.8,.,.,95.0,.,.
O=C(Nc1ccc(F)cc1F)N1CCN(c2ccc(Cl)c(Cl)c2)CC1,/,.,.,/,/,/
COc1cc(/C=C(\C#N)C(=O)N2CCCCC2)ccc1O,.,.,.,.,.,.
O=S(=O)(c1ccc(Cl)cc1)c1nnn2c1nc(N1CCCCC1)c1sccc12,/,.,.,/,/,/
CCc1cccc(CC)c1NC1=NS(=O)(=O)c2ccccc21,/,.,.,/,/,/
N/C(=N\OC(=O)C1CC1)c1ccc([N+](=O)[O-])s1,.,.,.,.,.,.
O=c1c(/C=N/N2CCOCC2)c(O)n(-c2ccccc2)c(=S)n1-c1ccccc1,.,.,.,17,.,.
COc1ccc(-n2c(C)cc(/C=C3/SC(=S)N(C)C3=O)c2C)cc1,.,.,.,.,.,.
Cc1cc(C)cc(Oc2nc3c(C)cccn3c(=O)c2/C=C(\C#N)c2nc3ccccc3s2)c1,/,.,.,/,/,/
COc1ccc2c(CCNC(=O)c3ccco3)c[nH]c2c1,63,.,.,49,.,.
